Source: PubChem BioAssay AID1159580 (chemical genetic matrix, 2015)
About 2,000 (36%) of roughly 5,500 compounds were called active. Another 18% or so got no clear call; they are omitted. Cut-off read from the data, not from the text of the source: active = normalized growth mostly below about 0.91 (no sharp cut-off); inconclusive = no clear call, values can overlap the other calls; inactive = mostly above about 0.92. Some of the results follow.

Assay: chemical genetic growth profiling, strain panel (AID 1159580);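 note: tested at 20 µM; growth read once vehicle control cultures reached saturation at 30 °C; 1 = growth at the plate median or of vehicle wells; lower values mean less growth of the strain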
Conditions: S. cerevisiae deletion strains, growth OD

Measured: normalized growth

Cn1c([N+](=O)[O-])cnc1COC(N)=O
inactive: locus YAL013W, strain DEP1, stronger effect = lower value 1.01 | locus YAL021C, strain ccr4, stronger effect = lower value 1.01 | locus YAL026C, strain drs2, stronger effect = lower value 1.02 | locus YAL030W, strain snc1, stronger effect = lower value 1 | locus YBL061C, strain skt5, stronger effect = lower value 1.01 | locus YBR009C, strain hhf1, stronger effect = lower value 0.978 | locus YBR021W, strain FUR4, stronger effect = lower value 1.02 | locus YBR023C, strain chs3, stronger effect = lower value 1.01 | locus YBR171W, strain sec66, stronger effect = lower value 1.01 | locus YBR229C, strain ROT2, stronger effect = lower value 1.01 | locus YBR231C, strain swc5, stronger effect = lower value 0.992 | locus YBR279W, strain paf1, stronger effect = lower value 1 | locus YCL011C, strain gbp2, stronger effect = lower value 1.01 | locus YCL016C, strain dcc1, stronger effect = lower value 1.01 | locus YCL029C, strain bik1, stronger effect = lower value 0.993 | locus YCL069W, strain vba3, stronger effect = lower value 0.987 | locus YCR088W, strain abp1, stronger effect = lower value 1.01 | locus YDL005C, strain med2, stronger effect = lower value 1.01 | locus YDL035C, strain GPR1, stronger effect = lower value 1.02 | locus YDL040C, strain nat1, stronger effect = lower value 0.997 | locus YDL074C, strain BRE1, stronger effect = lower value 1.02 | locus YDL101C, strain DUN1, stronger effect = lower value 1.02 | locus YDL134C, strain PPH21, stronger effect = lower value 1 | locus YDL185W, strain tfp1, stronger effect = lower value 0.978 | locus YDL192W, strain arf1, stronger effect = lower value 0.984 | locus YDR001C, strain nth1, stronger effect = lower value 1 | locus YDR069C, strain doa4, stronger effect = lower value 0.984 | locus YDR101C, strain arx1, stronger effect = lower value 0.986 | locus YDR137W, strain rgp1, stronger effect = lower value 1.04 | locus YDR150W, strain NUM1, stronger effect = lower value 1 | locus YDR159W, strain sac3, stronger effect = lower value 0.983 | locus YDR162C, strain NBP2, stronger effect = lower value 1.01 | locus YDR195W, strain ref2 1.01 | locus YDR297W, strain sur2, stronger effect = lower value 1.02 | locus YDR318W, strain mcm21, stronger effect = lower value 0.985 | locus YDR334W, strain swr1, stronger effect = lower value 1 | locus YDR335W, strain msn5, stronger effect = lower value 1.01 | locus YDR388W, stronger effect = lower value 0.992 | locus YDR392W, strain spt3, stronger effect = lower value 1.04 | locus YDR502C, strain sam2, stronger effect = lower value 0.989 | locus YEL003W, strain gim4, stronger effect = lower value 0.999 | locus YEL037C, strain rad23, stronger effect = lower value 0.998 | locus YEL061C, strain CIN8 (second series), stronger effect = lower value 1 | locus YEL061C, strain CIN8, stronger effect = lower value 1.01 | locus YER015W, strain faa2, stronger effect = lower value 1.01 | locus YER016W, strain bim1, stronger effect = lower value 1.02 | locus YER110C, stronger effect = lower value 0.988 | locus YER111C, strain swi4, stronger effect = lower value 0.998 | locus YER155C, strain BEM2 (second series), stronger effect = lower value 1.02 | locus YER155C, strain BEM2, stronger effect = lower value 1 | locus YER167W, strain BCK2, stronger effect = lower value 1.01 | locus YFR010W, strain ubp6, stronger effect = lower value 0.983 | locus YGL078C, strain dbp3, stronger effect = lower value 0.987 | locus YGL086W, strain mad1, stronger effect = lower value 0.998 | locus YGL167C, strain pmr1, stronger effect = lower value 1 | locus YGL173C, strain kem1, stronger effect = lower value 1 | locus YGL227W, strain vid30, stronger effect = lower value 1.01 | locus YGL240W, strain doc1, stronger effect = lower value 1 | locus YGL248W, strain PDE1, stronger effect = lower value 1.01 | locus YGL253W, strain hxk2, stronger effect = lower value 1.01 | locus YGR078C, strain PAC10, stronger effect = lower value 1.01 | locus YGR135W, strain pre9, stronger effect = lower value 0.983 | locus YGR252W, strain gcn5, stronger effect = lower value 0.981 | locus YHR013C, strain ard1, stronger effect = lower value 1.04 | locus YHR027C, strain rpn1, stronger effect = lower value 1.02 | locus YHR030C, strain SLT2, stronger effect = lower value 1.01 | locus YHR079C, strain IRE1 (second series), stronger effect = lower value 0.991 | locus YHR079C, strain IRE1, stronger effect = lower value 1 | locus YHR094C, strain hxt1, stronger effect = lower value 0.986 | locus YHR129C, strain ARP1, stronger effect = lower value 1 | locus YHR142W, strain chs7, stronger effect = lower value 1.01 | locus YHR200W, strain rpn10, stronger effect = lower value 0.986 | locus YIL066C, strain RNR3, stronger effect = lower value 1.02 | locus YIL073C, strain SPO22, stronger effect = lower value 1.03 | locus YIL125W, strain kgd1, stronger effect = lower value 0.987 | locus YIR030C, strain dcg1, stronger effect = lower value 0.994 | locus YJL092W, strain hpr5, stronger effect = lower value 1.01 | locus YJL095W, strain BCK1 (second series), stronger effect = lower value 1.01 | locus YJL095W, strain BCK1, stronger effect = lower value 1.02 | locus YJL115W, strain asf1, stronger effect = lower value 0.999 | locus YJL129C, strain trk1, stronger effect = lower value 1.02 | locus YJL134W, strain LCB3, stronger effect = lower value 1 | locus YJL154C, strain vps35, stronger effect = lower value 1.01 | locus YJL164C, strain tpk1, stronger effect = lower value 0.993 | locus YJL166W, strain qcr8, stronger effect = lower value 0.988 | locus YJL168C, strain set2, stronger effect = lower value 0.986 | locus YJL187C, strain SWE1 (second series), stronger effect = lower value 1.02 | locus YJR043C, strain POL32, stronger effect = lower value 1.02 | locus YJR066W, strain TOR1, stronger effect = lower value 0.954
